Screening data deposited in PubChem BioAssay by The Scripps Research Institute Molecular Screening Center.
ssDAF12 agonist: S. stercoralis DAF-12 activation, primary screen; HEK293 ssDAF-12/GRIP1 lit1-tk-luc reporter, luminescence; % of 3 µM dafachronic acid response; AID 652126; activation, % at 6.8 µM; 1% of 370,000 active;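 active means activation above the mean over all tested compounds plus 3 SD, cut at about 0.9% in these data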;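 further: 0% = DMSO-only wells and 100% = 3 µM delta7-dafachronic acid wells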
hcDAF-12 act: activators of H. contortus DAF-12 nuclear receptor; HEK293 hcDAF-12 lit1-tk-luc reporter, luminescence; 0% DMSO, 100% Δ7-dafachronic acid; activation, % at 6.8 µM; 1.4% of 370,000 active; AID 652067;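 active means activation above the mean of all tested compounds plus 3 SD, cut at about 5.5% in these data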;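 further: 100% = response to 3 µM Δ7-dafachronic acid high control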
hgDAF-12 ag: agonists of H. glycines DAF-12 nuclear receptor. AID 687014. activation, % at 6.8 µM. HEK293 GAL4-hgDAF12 UAS-luciferase reporter, agonist luminescence; normalized to butyrate control. 1.8% of 370,000 active;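 active means activation above a cutoff set at the mean of all screened compounds plus 3 SD, cut at about 10% in these data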;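 further: 0% = DMSO wells and 100% = sodium butyrate wells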
DAX1 inh-1: blocks DAX1 repression of SF-1 activated StAR promoter. HEK293T StAR-luciferase reporter, SF-1/DAX-1 repression relief. inhibition, % at 6.8 µM. 1.1% of 370,000 active;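 active means inhibition above the mean over all tested compounds plus 3 SD, cut at about 3.6% in these data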;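 further: 0% = DAX-1 cells with DMSO and 100% = cells lacking DAX-1 with DMSO; higher inhibition means more luminescence from relief of DAX-1 repression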
DAX1 inh-2: inhibitors of human orphan nuclear receptor DAX1 (NR0B1) | P51843 | inhibition, % at 6.75 µM | HEK293 Gal4-DAX1 luciferase reporter, luminescence | AID 504766 | 0.99% of 340,000 active;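 active means inhibition above the mean over all tested compounds plus 3 SD, cut at about 4.2% in these data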;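 further: 0% = DAX1-transfected cells with DMSO and 100% = empty-vector control cells with DMSO; inhibition shows as a rise in luminescence from relieved DAX1 repression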
Target sequence (P51843 207-470 limits assumed): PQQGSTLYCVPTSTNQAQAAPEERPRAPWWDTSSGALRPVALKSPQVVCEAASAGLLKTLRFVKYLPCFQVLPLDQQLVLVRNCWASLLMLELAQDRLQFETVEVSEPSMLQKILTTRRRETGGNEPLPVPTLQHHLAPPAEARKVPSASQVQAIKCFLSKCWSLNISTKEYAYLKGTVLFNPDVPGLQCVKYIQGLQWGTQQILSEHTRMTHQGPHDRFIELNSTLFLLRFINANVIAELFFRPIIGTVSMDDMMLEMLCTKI
* = called active by the depositor. Hits are enriched below; roughly 4.1% of the tested compounds scored in any of these assays.

`COC(=O)c1ccc(/C=C/c2nc3ccccc3c(=O)[nH]2)cc1` gave ssDAF12 agonist -0.5, hcDAF-12 act 0.2, hgDAF-12 ag 3.0, DAX1 inh-1 -0.2 and DAX1 inh-2 -0.2.
Screening N/C(=N\OC(=O)Nc1ccccc1)c1ncc(C(F)(F)F)cc1Cl returned ssDAF12 agonist -0.3, hcDAF-12 act 5.6*, hgDAF-12 ag 0.3, DAX1 inh-1 0.3 and DAX1 inh-2 1.9.
Screening COc1ccc(C(=O)C2(C(=O)NC3CCCC3)CC(c3ccccc3C(F)(F)F)=NO2)cc1 (centres undefined) returned ssDAF12 agonist -1.3, hcDAF-12 act -1.7, hgDAF-12 ag 2.6 and DAX1 inh-1 -0.3.
`CCC(CO)Nc1ccn2nc(-c3cccc(Cl)c3)cc2n1` (centres undefined) gave ssDAF12 agonist -0.3, hcDAF-12 act 3.7, hgDAF-12 ag 12.6* and DAX1 inh-1 3.9*.
Cc1ccccc1C(=O)NNC(=O)c1cccn1C was read as ssDAF12 agonist -0.1, hcDAF-12 act 3.3, hgDAF-12 ag 3.9, DAX1 inh-1 4.0* and DAX1 inh-2 1.5.
For C/C(=N\NC(=O)c1ccc(Cl)cc1)c1ccccn1 the results were ssDAF12 agonist -0.6, hcDAF-12 act -0.3, hgDAF-12 ag -0.9, DAX1 inh-1 0.6 and DAX1 inh-2 1.9.
Cc1cc(-c2c(C)[nH]n(-c3ccccc3)c2=O)n[nH]1 was read as ssDAF12 agonist -0.2, hcDAF-12 act 5.8*, hgDAF-12 ag 7.6, DAX1 inh-1 0.7 and DAX1 inh-2 1.6.
For COc1ccc(S(=O)(=O)NCc2cccnc2)cc1NC(=O)c1ccccc1 the results were ssDAF12 agonist -0.8, hcDAF-12 act 0.8, hgDAF-12 ag -2.2, DAX1 inh-1 -0.2 and DAX1 inh-2 5.3*.
Screening NC(=O)c1ccccc1NC(=O)/C=C/c1ccccc1 returned ssDAF12 agonist -0.2, hcDAF-12 act 2.0, hgDAF-12 ag 11.4*, DAX1 inh-1 3.4 and DAX1 inh-2 0.4.
`COc1ccc(C(=O)OCCCN(C)C2CN(Cc3cn(Cc4cccc(F)c4)nn3)S(=O)(=O)C2)cc1OC` (centres undefined) gave ssDAF12 agonist -1.5, hcDAF-12 act -1.6, hgDAF-12 ag 4.2 and DAX1 inh-1 -1.2.
COc1ccccc1C(=O)NCC(=O)OCc1csc(-c2ccccc2)n1 was read as ssDAF12 agonist 0.1, hcDAF-12 act 5.7*, hgDAF-12 ag 8.9, DAX1 inh-1 0.5 and DAX1 inh-2 0.3.
For O=C(NCc1ccccc1)c1ccc(F)c(F)c1 the results were ssDAF12 agonist -1.1, hcDAF-12 act -0.1, hgDAF-12 ag -0.6, DAX1 inh-1 -0.4 and DAX1 inh-2 0.2.
For CN1CCN(c2ccc(-c3csc(N4CCC(C(N)=O)CC4)n3)cc2)CC1 the results were ssDAF12 agonist -2.5, hcDAF-12 act -4.2 and hgDAF-12 ag -4.9.
Screening Cc1ccc(Cl)cc1NC(=O)CCC(=O)Nc1cc(Cl)ccc1C returned ssDAF12 agonist -0.8, hcDAF-12 act -1.9, hgDAF-12 ag -1.9, DAX1 inh-1 0.5 and DAX1 inh-2 -0.4.
`COc1ccc(CN=Cc2c(O)[nH]c3ccccc23)cc1` gave ssDAF12 agonist -0.6, hcDAF-12 act 2.5, hgDAF-12 ag 7.8, DAX1 inh-1 -0.5 and DAX1 inh-2 1.1.
O=C(C1CCN(c2cncnc2)CC1)N1CCOCC1 was read as ssDAF12 agonist -0.5, hcDAF-12 act -0.4, hgDAF-12 ag 2.7 and DAX1 inh-1 -1.0.
Screening COc1ccc(S[C@]2(C(=O)N3CCCC3)CC(=O)N(P(=O)(OC)OC)[C@@H]2c2ccc(OC)cc2)cc1 returned ssDAF12 agonist -0.9, hcDAF-12 act -1.6, hgDAF-12 ag 4.3 and DAX1 inh-1 -1.6.
For CC(C)Sc1ccc(C(=O)Nc2ccc(F)cc2F)cn1 the results were ssDAF12 agonist -1.1, hcDAF-12 act 0.6, hgDAF-12 ag 11.8*, DAX1 inh-1 1.2 and DAX1 inh-2 1.6.
Screening Cc1cccc(-c2cccc3c4c([nH]c23)[C@@H]2C[C@H](N(C)C(=O)c3ccccc3C)[C@H]([C@H](C)O)CN2CC4)c1 returned ssDAF12 agonist -2.0, hcDAF-12 act -1.4, hgDAF-12 ag -0.2 and DAX1 inh-1 -0.8.
For CSc1ccc(Cc2ccc(Cl)cc2Cl)nn1 the results were ssDAF12 agonist -0.6, hcDAF-12 act 0.4, hgDAF-12 ag 3.5, DAX1 inh-1 0.5 and DAX1 inh-2 4.3*.
